According to PubChem BioAssay (NCATS):
Inconclusive results are not listed. Active and inactive are the calls of the source. Unless noted, calls come from the whole dose curve; as a rule, active = well fitted curve in the direction sought with a large enough effect; inconclusive = small, poorly fitted or top-dose-only effect, or another doubt; inactive = no such curve, though single readings can be large; an effect the other way counts as inactive or inconclusive.

Assays:
[1] = Confirmation and Secondary Assay for Modulators of Hemoglobin Beta Chain Splicing at IVS2 654 locus (AID 910);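 note: per-well total GFP intensity by laser scanning cytometry after 2-day treatment; % of control where 0% means no effect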
Method in brief: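 HeLa cells stably carrying EGFP interrupted by mutant beta-globin IVS2-654 intron (CMV-driven) were treated with compound for 2 days at 37C; corrected splicing was scored as total peak GFP intensity per well (488 nm excitation, 500-520 nm emission).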

[2] = Confirmation and Secondary Assay for Modulators of Hemoglobin Beta Chain Splicing at IVS2 705 locus (AID 930);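 note: HeLa cells stably expressing the EGFP-705 splicing reporter; GFP fluorescence per well restored by corrected splicing of the IVS2-705 intron in EGFP; % of control where 0% means no effect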
Method in brief: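 Fluorescence gain (488 nm laser, 500-520 nm PMT) reflects restored correct splicing of a mutant IVS2-705 intron inside EGFP in stably transfected HeLa cells after 2-day compound treatment.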

[3] = qHTS Assay for Lipid Storage Modulators (AID 1519; calls by dose curve); details: Drosophila S3 cells, BODIPY lipid droplet/cell ratio, laser cytometry, cells loaded with oleic acid; for activity change, negative = inhibition: at 57.5 µM (top of the series)
Method in brief: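 Cells seeded at 5,000 per well were treated with compounds over a concentration series and loaded with oleic acid (400 uM, as added). Lipid droplet fluorescence (488 nm excitation, 500-530 nm channel) was read by laser-scanning cytometry and normalized to 20 uM Triacsin C.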

[4] = target: Ubiquitin carboxyl-terminal hydrolase 1 (Homo sapiens) (UniProt O94782); experiment: Inhibitors of USP1/UAF1: Pilot qHTS (AID 504865);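 note: rhodamine fluorescence freed from ubiquitin-rhodamine substrate followed over time; top concentration of the series differs between compounds; % is set by controls: 0 for no effect and ±100 for the full control effect; nearly all actives have a fitted effect of over 35% in size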
Sequence of Ubiquitin carboxyl-terminal hydrolase 1 (Homo sapiens) (O94782 whole entry, looked up): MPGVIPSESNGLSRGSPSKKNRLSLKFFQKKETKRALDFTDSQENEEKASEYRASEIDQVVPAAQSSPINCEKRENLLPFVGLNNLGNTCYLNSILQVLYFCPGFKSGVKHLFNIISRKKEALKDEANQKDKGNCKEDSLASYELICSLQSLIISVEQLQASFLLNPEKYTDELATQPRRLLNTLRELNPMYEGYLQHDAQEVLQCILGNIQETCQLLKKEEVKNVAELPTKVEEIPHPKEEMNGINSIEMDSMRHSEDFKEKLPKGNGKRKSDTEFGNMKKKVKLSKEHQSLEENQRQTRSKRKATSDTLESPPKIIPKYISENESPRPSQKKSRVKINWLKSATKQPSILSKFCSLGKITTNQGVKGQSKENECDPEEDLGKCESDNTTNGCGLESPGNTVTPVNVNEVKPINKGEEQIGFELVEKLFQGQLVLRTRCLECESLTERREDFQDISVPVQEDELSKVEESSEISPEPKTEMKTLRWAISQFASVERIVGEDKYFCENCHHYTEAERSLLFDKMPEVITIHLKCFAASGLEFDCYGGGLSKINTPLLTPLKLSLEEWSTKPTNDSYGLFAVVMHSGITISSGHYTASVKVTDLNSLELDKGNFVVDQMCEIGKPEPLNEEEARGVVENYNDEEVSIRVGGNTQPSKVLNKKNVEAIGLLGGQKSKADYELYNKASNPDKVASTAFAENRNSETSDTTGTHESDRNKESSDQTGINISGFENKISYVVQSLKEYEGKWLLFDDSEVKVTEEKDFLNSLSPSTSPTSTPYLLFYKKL
Method in brief: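 USP1/UAF1 complex (1nM) preincubated with compound 15 min at room temperature, then Ub-Rho substrate (150nM final) added. Fluorescence read kinetically at 480/540 nm, 6 reads every 60 seconds. Buffer: 50mM HEPES pH 7.8, 0.5mM EDTA, 0.1 mg/ml BSA, 1mM TCEP, 0.01% Tween-20.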

[5] = target: Cytochrome P450 2D6 (Homo sapiens) (UniProt P10635); experiment: Cytochrome P450 family 2 subfamily D member 6 (CYP2D6) small molecule antagonists: luciferase biochemical (cell-free) qHTS assay (AID 1645840; active = well fitted curve in the direction sought with a large enough effect in the repeat runs; an effect the other way counts as inactive or inconclusive; note: % is set by controls: 0 for no effect and ±100 for the full control effect; nearly all actives have a fitted effect of over 55% in size)
Method in brief: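 P450-Glo CYP2D6 system: proluciferin substrate converted by enzyme to luciferin, read by luminescence proportional to activity. Enzyme-substrate mix with compound 10 min at room temperature, then NADPH regeneration 1 h before detection reagent.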

[6] = target: Cytochrome P450 2C9 (Homo sapiens) (UniProt P11712); experiment: Cytochrome P450 family 2 subfamily C member 9 (CYP2C9) small molecule antagonists: luciferase biochemical (cell-free) qHTS assay (AID 1645842; active = well fitted curve in the direction sought with a large enough effect in the repeat runs; an effect the other way counts as inactive or inconclusive; note: % is set by controls: 0 for no effect and ±100 for the full control effect; nearly all actives have a fitted effect of over 55% in size)
Sequence of Cytochrome P450 2C9 (Homo sapiens) (P11712 whole entry, looked up): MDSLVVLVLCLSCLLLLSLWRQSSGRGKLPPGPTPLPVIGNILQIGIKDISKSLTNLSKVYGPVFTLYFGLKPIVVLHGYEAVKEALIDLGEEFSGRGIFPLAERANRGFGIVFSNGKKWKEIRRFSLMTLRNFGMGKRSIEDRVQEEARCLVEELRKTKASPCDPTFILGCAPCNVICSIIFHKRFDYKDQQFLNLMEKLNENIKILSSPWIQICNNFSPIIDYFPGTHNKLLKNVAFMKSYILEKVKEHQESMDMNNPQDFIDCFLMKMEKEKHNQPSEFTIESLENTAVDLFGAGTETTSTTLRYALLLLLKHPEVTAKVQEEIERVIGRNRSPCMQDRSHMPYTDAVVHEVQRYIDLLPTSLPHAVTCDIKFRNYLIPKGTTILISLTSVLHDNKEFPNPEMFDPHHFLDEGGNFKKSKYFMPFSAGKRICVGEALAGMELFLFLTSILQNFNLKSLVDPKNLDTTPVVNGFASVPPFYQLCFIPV
Method in brief: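 P450-Glo CYP2C9 system: proluciferin substrate with enzyme in mix containing 0.4% BSA, 10 min at room temperature, then NADPH regeneration solution added and incubated 1 h at 37C. Detection reagent stopped reaction; luminescence read after 20 min as RLU.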

[7] = target: Cytochrome P450 3A4 (Homo sapiens) (UniProt P08684); experiment: qHTS Assay for Inhibitors and Substrates of Cytochrome P450 3A4 (AID 884); note: potency is the fitted concentration of half-maximal effect; nearly all actives have a fitted effect of over 50% in size
Sequence of Cytochrome P450 3A4 (Homo sapiens) (P08684 whole entry, looked up): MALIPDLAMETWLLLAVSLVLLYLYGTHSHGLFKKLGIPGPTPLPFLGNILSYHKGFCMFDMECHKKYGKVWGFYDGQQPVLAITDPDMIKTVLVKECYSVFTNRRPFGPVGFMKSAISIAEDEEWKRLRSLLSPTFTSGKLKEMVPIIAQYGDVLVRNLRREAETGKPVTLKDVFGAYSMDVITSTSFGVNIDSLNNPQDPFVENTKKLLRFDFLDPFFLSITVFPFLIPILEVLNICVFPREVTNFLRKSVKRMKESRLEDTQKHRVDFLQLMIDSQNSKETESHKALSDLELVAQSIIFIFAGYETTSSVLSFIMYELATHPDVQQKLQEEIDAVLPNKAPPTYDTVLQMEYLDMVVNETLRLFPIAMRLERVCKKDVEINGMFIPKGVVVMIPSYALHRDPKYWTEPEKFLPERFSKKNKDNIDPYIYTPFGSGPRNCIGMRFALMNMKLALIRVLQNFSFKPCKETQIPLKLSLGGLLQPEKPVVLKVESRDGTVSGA
Method in brief: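 Luminescent readout of luciferin produced by CYP3A4 (20 nM) dealkylation of Luciferin-PPXE, 25 uM (its KM). NADPH-driven reaction ran 60 min at RT after 10 min compound preincubation; data scaled to 57 uM ketoconazole as 100% inhibition.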

[8] = target: Cytochrome P450 3A4 (Homo sapiens) (UniProt P08684); experiment: qHTS Assay for Activators of Cytochrome P450 3A4 (AID 885); note: nearly all actives have a fitted effect of over 65% in size
Method in brief: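 Human CYP3A4 dealkylates Luciferin-PPXE to luciferin, which luciferase detection converts to light. Substrate was at its KM (25uM), buffer 200mM KPO4, reaction 60 min at RT.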

[9] = Primary qHTS for small molecule stabilizers of the endoplasmic reticulum resident proteome: Secreted ER Calcium Modulated Protein (SERCaMP) assay (AID 1508630); note: % is set by controls: 0 for no effect and ±100 for the full control effect
Method in brief: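 The SH-SY5Y reporter protocol was run at 3 concentrations up to 38.3 uM (primary) or 11 concentrations (follow-up): 16 h compound, 100 nM thapsigargin for 4 h, then extracellular luciferase luminescence.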

[10] = target: Cytochrome P450 1A2 (Homo sapiens) (UniProt P05177); experiment: p450-cyp1a2 (AID 410; calls by dose curve; note: potency is the fitted concentration of half-maximal effect)
Sequence of Cytochrome P450 1A2 (Homo sapiens) (P05177 whole entry, looked up): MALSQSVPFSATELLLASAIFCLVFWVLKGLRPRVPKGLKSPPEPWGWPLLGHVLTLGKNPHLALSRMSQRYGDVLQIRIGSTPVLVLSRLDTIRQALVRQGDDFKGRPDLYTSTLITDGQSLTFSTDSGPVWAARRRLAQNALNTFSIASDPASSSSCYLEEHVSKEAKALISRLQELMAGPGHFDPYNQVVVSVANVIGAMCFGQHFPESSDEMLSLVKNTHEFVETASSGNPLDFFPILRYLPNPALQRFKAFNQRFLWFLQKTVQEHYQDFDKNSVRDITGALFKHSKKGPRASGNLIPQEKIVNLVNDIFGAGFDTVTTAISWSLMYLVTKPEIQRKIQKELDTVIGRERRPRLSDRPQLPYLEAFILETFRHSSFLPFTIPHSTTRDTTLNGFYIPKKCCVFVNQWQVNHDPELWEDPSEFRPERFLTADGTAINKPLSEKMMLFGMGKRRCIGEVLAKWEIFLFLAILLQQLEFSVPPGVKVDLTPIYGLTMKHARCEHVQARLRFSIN
Method in brief: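 Read-out is luminescence from luciferin produced by CYP1A2 demethylation of Luciferin-ME (100uM, at Km). Detection reagent stopped the 60 min NADPH-dependent reaction; signals were normalized to 57 uM furafylline.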

[11] = target: Glucocorticoid receptor (Homo sapiens) (UniProt P04150); experiment: GR-EFC Redistribution (AID 451; calls by dose curve; note: potency is the fitted concentration of half-maximal effect); details: CHO-K1 GR-EFC translocation, beta-gal luminescence, 2 h
Sequence of Glucocorticoid receptor (Homo sapiens) (P04150 whole entry, looked up, the tested form may be a part): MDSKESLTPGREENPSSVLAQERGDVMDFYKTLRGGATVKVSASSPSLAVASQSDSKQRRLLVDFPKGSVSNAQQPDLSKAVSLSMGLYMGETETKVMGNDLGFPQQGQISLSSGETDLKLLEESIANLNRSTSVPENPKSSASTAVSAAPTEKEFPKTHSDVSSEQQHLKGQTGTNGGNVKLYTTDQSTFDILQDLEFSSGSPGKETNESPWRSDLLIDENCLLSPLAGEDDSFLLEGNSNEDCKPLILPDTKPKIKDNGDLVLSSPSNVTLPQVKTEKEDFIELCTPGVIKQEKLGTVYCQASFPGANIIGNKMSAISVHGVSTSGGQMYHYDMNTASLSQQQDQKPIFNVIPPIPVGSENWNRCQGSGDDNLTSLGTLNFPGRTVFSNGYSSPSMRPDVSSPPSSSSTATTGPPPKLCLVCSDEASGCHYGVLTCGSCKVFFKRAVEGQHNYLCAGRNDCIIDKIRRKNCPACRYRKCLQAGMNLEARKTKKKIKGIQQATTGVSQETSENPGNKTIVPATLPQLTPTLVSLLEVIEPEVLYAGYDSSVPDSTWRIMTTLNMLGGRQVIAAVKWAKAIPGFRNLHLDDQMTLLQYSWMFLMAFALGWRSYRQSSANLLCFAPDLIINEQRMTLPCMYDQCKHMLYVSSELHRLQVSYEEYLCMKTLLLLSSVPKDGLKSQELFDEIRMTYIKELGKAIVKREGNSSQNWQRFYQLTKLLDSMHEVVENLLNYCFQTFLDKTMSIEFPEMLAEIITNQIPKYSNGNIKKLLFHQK
Method in brief: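 CHO-K1 cells stably expressing nuclear-localized β-gal enzyme acceptor and GR fused C-terminally to the enzyme donor fragment; ligand-driven nuclear translocation restores β-gal by complementation. Compounds titrated up to 46 uM final, 2 h at 37 °C; luminescence read.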

[12] = target: Mitogen-activated protein kinase 10 (Mus musculus) (UniProt Q61831); experiment: JNK3 AlphaScreen Assay (AID 530; active = well fitted curve in either direction with a large enough effect, not every such curve was filed as active;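 note: kinase came from lysate of stimulated human HepG2 cells; signal reports phosphorylation of biotinylated GST-cJun 1-79 at Ser73 with 10 µM ATP; % is set by controls: 0 for no effect and ±100 for the full control effect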)
Method in brief: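 Biotinylated GST-cJun(1-79) served as substrate for JNK3 in HepG2 lysates stimulated with IL-1beta and TNF-alpha. ATP was 10 uM final, pH 7.6. Ser73 phosphorylation was quantified by AlphaScreen (680 nm excitation).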

[13] = target: Glucocorticoid receptor (Homo sapiens) (UniProt P04150); experiment: GR-GFP Redistribution (AID 450;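 active = compounds whose dose series gives a full or clear partial fitted curve of increased nuclear translocation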; note: potency is the fitted concentration of half-maximal effect); details: U2OS GR-GFP nuclear translocation, laser cytometry, 2 h
[14] = target: Lysosomal acid glucosylceramidase (Homo sapiens) (UniProt P04062); experiment: Glucocerebrosidase-p2 (AID 348; in the data active = potency below about 10 µM; note: potency is the fitted concentration of half-maximal effect); details: purified GBA, blue fluorogenic substrate, 40 min
Method in brief: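 Normal human glucocerebrosidase (0.2 nM) with blue fluorogenic substrate (80 uM final) in citrate/phosphate pH 5.9 with 10mM sodium taurocholate, 0.01% tween-20; 40 min RT, NaOH/glycine stop; fluorescence Ex 365/Em 440; AC50 from a titration from 0.6 nM upwards.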

[15] = AP1 Signaling Pathway (AID 357; active = well fitted curve in either direction with a large enough effect, not every such curve was filed as active;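 note: ME-180 reporter cells stimulated with EGF at its EC50 level; % is set by controls: 0 for no effect and ±100 for the full control effect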); details: ME-180 AP-1-bla reporter, EGF-induced, beta-lactamase ratio, 5 h; at 7.69 µM (top of the series) unless noted
Method in brief: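 A ratiometric CCF4 readout (405 nm excitation; 460 and 530 nm emission) quantified AP-1-driven beta-lactamase in ME-180 cells after 5 h with compound and EC50 EGF; AC50 values were derived for activators and inhibitors.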

[16] = NFAT Signaling Pathway (AID 444; active = well fitted curve in either direction with a large enough effect, not every such curve was filed as active;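 note: carbachol stimulus at about its EC50 of 1 µM final; % is set by controls: 0 for no effect and ±100 for the full control effect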); details: Jurkat NFAT-bla M1, carbachol, beta-lactamase ratio, 5 h; at 7.69 µM (top of the series) unless noted
Method in brief: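 Jurkat cells carrying an NFAT-driven β-lactamase reporter and co-transfected muscarinic M1 receptor were treated with compound plus carbachol (1 uM final, an EC50 level) for 5 h at 37 °C. CCF4 loading followed for 1 h at RT; 460/530 nm ratio gave %activity.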

[17] = Stat Signaling Pathway (AID 446; active = well fitted curve in either direction with a large enough effect, not every such curve was filed as active); details: ME-180 SIE beta-lactamase reporter, IL-6 stimulated, 5 h; at 7.69 µM (top of the series) unless noted
Method in brief: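 Normalization used AC90 stimulation (300 pM IL-6) and AC90 inhibition (125 nM pan-JAK inhibitor at 40 pM IL-6). The underlying signal is SIE-driven beta-lactamase in ME-180 cells after 5 h IL-6 exposure with compound.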

[18] = target: Cytochrome P450 2C19 (Homo sapiens) (UniProt P33261); experiment: qHTS Assay for Inhibitors and Substrates of Cytochrome P450 2C19 (AID 899); note: nearly all actives have a fitted effect of over 60% in size; note: potency is the fitted concentration of half-maximal effect
Sequence of Cytochrome P450 2C19 (Homo sapiens) (P33261 whole entry, looked up): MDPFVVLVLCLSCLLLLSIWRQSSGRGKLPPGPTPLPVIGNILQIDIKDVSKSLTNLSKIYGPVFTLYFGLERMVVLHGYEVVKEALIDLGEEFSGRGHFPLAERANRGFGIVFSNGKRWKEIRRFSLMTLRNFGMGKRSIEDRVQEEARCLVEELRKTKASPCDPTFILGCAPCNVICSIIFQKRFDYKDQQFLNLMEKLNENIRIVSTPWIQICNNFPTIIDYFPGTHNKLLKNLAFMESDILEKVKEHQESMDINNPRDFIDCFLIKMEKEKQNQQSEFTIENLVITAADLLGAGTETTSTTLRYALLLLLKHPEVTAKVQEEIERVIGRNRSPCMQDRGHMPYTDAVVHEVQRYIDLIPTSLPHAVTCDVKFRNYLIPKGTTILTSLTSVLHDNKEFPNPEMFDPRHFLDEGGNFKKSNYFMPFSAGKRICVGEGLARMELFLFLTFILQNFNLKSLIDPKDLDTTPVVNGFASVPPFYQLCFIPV
Method in brief: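 Human CYP2C19 (5nM) with Luciferin-H EGE at 10uM (its KM) in 50mM KPO4 was preincubated with compound for 10 min at 37C. NADPH regeneration started a 60 min 37C reaction. Luciferin was read by luminescence, normalized to 57uM ketoconazole.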

[19] = target: Dual specificity protein kinase CLK4 (Homo sapiens) (UniProt Q9HAZ1); experiment: qHTS Assay for Inhibitors of CDC-like Kinase 4 (Kinase-Glo Assay) (AID 1770); note: potency is the fitted concentration of half-maximal effect; nearly all actives have a fitted effect of over 65% in size
Sequence of Dual specificity protein kinase CLK4 (Homo sapiens) (Q9HAZ1 whole entry, looked up): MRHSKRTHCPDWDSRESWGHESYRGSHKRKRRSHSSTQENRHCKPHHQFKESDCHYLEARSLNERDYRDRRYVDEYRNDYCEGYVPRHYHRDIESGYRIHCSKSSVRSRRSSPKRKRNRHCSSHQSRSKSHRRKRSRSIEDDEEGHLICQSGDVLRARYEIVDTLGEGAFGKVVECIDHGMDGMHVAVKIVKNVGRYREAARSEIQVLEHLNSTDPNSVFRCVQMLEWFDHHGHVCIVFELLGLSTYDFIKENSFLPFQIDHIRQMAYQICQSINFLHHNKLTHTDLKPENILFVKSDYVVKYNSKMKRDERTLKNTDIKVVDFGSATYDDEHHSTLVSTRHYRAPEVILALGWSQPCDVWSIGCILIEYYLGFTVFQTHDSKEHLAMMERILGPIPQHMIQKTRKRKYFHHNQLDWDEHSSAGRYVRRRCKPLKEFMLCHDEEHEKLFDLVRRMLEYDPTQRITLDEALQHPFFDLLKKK
Method in brief: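 Recombinant human Clk4 (25 nM) phosphorylated RS repeat peptide (100 uM) with 1 uM ATP in Tris pH 7.5/MgCl2/EGTA/DTT/Triton buffer for 4.5 h at room temperature. Residual ATP was quantified by Kinase-Glo luciferase luminescence.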

[20] = target: Dual specificity protein kinase CLK4 (Homo sapiens) (UniProt Q9HAZ1); experiment: qHTS Assay for Inhibitors of CDC-like Kinase 4 (ADP-Glo Assay) (AID 1771); note: potency is the fitted concentration of half-maximal effect; nearly all actives have a fitted effect of over 70% in size
Method in brief: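 In this ADP-Glo format, 1 uM ATP and 100 uM RS peptide served as substrates for 25 nM Clk4 in Mg2+/EGTA/DTT/Triton buffer; reactions ran 1 hr at room temperature before luminescent ADP quantification.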

[21] = target: Rap guanine nucleotide exchange factor 3 (Homo sapiens) (UniProt O95398); experiment: Confirmatory qHTS for antagonist of cAMP-regulated guanine nucleotide exchange factor 3 (EPAC1) (AID 1645880);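 note: plate controls were DMSO only for no effect and full effect of the ATA control for full effect; nearly all actives have a fitted effect of over 55% in size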
Sequence of Rap guanine nucleotide exchange factor 3 (Homo sapiens) (O95398 whole entry, looked up): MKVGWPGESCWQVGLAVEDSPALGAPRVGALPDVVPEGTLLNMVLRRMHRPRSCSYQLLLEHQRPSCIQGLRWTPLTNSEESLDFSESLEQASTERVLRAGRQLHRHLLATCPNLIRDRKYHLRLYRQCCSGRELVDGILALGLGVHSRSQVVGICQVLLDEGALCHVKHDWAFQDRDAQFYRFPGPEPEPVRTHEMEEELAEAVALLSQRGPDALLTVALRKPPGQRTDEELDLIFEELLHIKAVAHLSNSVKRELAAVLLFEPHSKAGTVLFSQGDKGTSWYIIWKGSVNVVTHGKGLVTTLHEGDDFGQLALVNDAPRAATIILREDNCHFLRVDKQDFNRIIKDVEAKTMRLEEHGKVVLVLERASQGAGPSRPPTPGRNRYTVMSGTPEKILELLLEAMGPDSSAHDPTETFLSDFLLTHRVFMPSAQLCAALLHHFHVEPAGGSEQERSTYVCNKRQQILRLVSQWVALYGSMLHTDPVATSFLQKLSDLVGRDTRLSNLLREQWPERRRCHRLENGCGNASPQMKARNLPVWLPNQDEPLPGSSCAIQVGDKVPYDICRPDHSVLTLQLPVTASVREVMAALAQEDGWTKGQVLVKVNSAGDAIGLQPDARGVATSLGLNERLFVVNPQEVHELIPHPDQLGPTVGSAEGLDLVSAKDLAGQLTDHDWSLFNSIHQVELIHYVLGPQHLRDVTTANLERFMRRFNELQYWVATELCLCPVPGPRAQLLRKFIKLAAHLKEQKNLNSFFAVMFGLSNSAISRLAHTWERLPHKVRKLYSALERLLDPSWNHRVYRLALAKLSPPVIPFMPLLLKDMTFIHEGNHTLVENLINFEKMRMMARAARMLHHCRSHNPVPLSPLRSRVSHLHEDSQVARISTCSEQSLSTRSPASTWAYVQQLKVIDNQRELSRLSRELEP
Method in brief: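 Released BODIPY-GDP fluoresces less than Rap1-bound BODIPY-GDP; the signal is followed at 480/540 nm at 5-min intervals over 30 min, after 5 min at room temperature. Reactions contain 100 nM EPAC1, 250 nM RAP1B-BODIPY-GDP and 50 uM GDP; results are normalized to ATA and DMSO.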

[22] = target: Rap guanine nucleotide exchange factor 3 (Homo sapiens) (UniProt O95398); experiment: Confirmatory qHTS for agonist of cAMP-regulated guanine nucleotide exchange factor 3 (EPAC1) (AID 1645881);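 note: EPAC1 catalysed release of BODIPY-GDP from Rap1B seen as fluorescence loss; 100% = effect of cAMP agonist control; nearly all actives have a fitted effect of over 75% in size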
[23] = target: Rap guanine nucleotide exchange factor 4 (Homo sapiens) (UniProt Q8WZA2); experiment: Confirmatory qHTS for agonist of cAMP-regulated guanine nucleotide exchange factor 4 (EPAC2) (AID 1645884);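 note: nucleotide exchange releases bodipy-GDP from Rap1 and this lowers its fluorescence; % is set by controls: 0 for no effect and ±100 for the full control effect; nearly all actives have a fitted effect of over 65% in size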
[24] = target: Rap guanine nucleotide exchange factor 4 (Homo sapiens) (UniProt Q8WZA2); experiment: Confirmatory qHTS for antagonist of cAMP-regulated guanine nucleotide exchange factor 4 (EPAC2) (AID 1645885); note: % is set by controls: 0 for no effect and ±100 for the full control effect; nearly all actives have a fitted effect of over 25% in size
[25] = target: 3',5'-cyclic-AMP phosphodiesterase 4B (Homo sapiens) (UniProt Q07343); experiment: qHTS Assay for Inhibitors of PDE-IV (AID 607; active = well fitted activation curve with a large enough effect in the main read-out, with a control signal flat, not every such curve was filed as active; note: % of control where 0% means no effect)
Method in brief: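 HEK293 ACTOne cells with CNG channel (1000/well), endogenous PDE4; membrane potential dye, compounds up to 22.9 uM final. Fluorescence Ex 535/Em 590; RO 20-1724 (100 uM final) as reference.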

[26] = target: Cytochrome P450 2C9 (Homo sapiens) (UniProt P11712); experiment: qHTS Assay for Inhibitors and Substrates of Cytochrome P450 2C9 (AID 883); note: % is set by controls: 0 for no effect and ±100 for the full control effect; nearly all actives have a fitted effect of over 60% in size
Method in brief: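 Human CYP2C9 (10nM) hydroxylated Luciferin-H (100uM, at its KM) to luciferin in 25mM KPO4. Compound was preincubated 10 min at 37C, then NADPH regeneration started a 60 min reaction at 37C. Luminescence was read after detection reagent, normalized to 57uM sulphaphenazole.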

[27] = qHTS Assay for Identification of Small Molecule Agonists for Hypoxia Response Element Signaling Pathway (AID 914; active = well fitted activation curve with a large enough effect in the signal ratio, with a control signal flat, not every such curve was filed as active; the % refers to the signal ratio; note: % of control where 0% means no effect); details: ME-180 (cervical carcinoma) HRE-bla reporter, beta-lactamase ratio, CoCl2, 17 h; activation: stronger effect = higher value
Method in brief: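 A beta-lactamase reporter under hypoxia response element control in ME-180 cells served as the system. Compound titrations plus EC50 CoCl2 ran 17 h at 37 degrees Celsius; AC50 values were fitted from %Activity.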

[28] = measured here: cell count channel max response
[29] = measured here: lipid channel max response

COC(=O)c1c(C)cc(OC(=O)c2c(C)cc(O)c(C=O)c2O)c(C)c1O
-15.4%: max response [3, 28]
inactive: Potency [1] | outcome [2] | activity change, negative = inhibition [3] -6.06% | Potency [4] | Potency [5] | Potency [6]
-19%: max response [3, 29]

O=C(CCCc1ccc(-c2ccccc2F)cc1)Nc1ccc(O)cc1
active: Potency [7] 31.6 µM
inactive: Potency [8] | outcome [9]

CC(=O)NC(C(=O)O)C(C)(C)SN=O (configuration not stated)
9%: max response [3, 29]
6.33%: max response [3, 28]
inactive: activity change, negative = inhibition [3] 0.182%

O=[N+]([O-])c1cccc2c[nH]nc12
inactive: Potency [11] > 46 µM | Potency [12] | Potency [8] | outcome [9]
active: Potency [10] 2.51 µM

CCCNC(=O)N1N=C(c2ccc(N)cc2)c2cc3c(cc2[C@H]1C)OCO3
inactive: Potency [13] > 46 µM | Potency [11] > 46 µM | Potency [8] | outcome [9]
active: Potency [10] 3.98 µM | Potency [7] 1.26 µM

COc1ccccc1CNc1ncnc2ccc(-c3ccccc3C#N)cc12
14.7%: max response [3, 29]
active: Potency [10] 1.26 µM | Potency [7] 3.98 µM | Potency [18] 7.94 µM | Potency [19] 6.31 µM | Potency [20] 7.94 µM
16.4%: max response [3, 28]
inactive: Potency [14] > 11.4 µM | activity change, negative = inhibition [15] -13.9% | activity change, negative = inhibition [16] 1.75% | activity, negative = inhibition [17] -23% | Potency [13] > 46 µM | Potency [11] > 46 µM | Potency [12] | Potency [8] | activity change, negative = inhibition [3] -1.18% | Potency [4] | Potency [21] | Potency [22] | Potency [23] | Potency [24]

COc1ncc2nc(C)c(=O)n(CCC#N)c2n1
active: Potency [10] 15.8 µM
inactive: activity change, negative = inhibition [16] -6.19% | activity, negative = inhibition [17] -5.09% | Potency [13] > 9.22 µM | Potency [11] > 46 µM | Potency [12] | Potency [25] | Potency [26] | Potency [18] | activation [27] 7.94% | outcome [9]
